PubChem BioAssay (EPA / NIEHS)
Inconclusive results are not listed. Activity calls are given as the source filed them. Rule for the calls, unless noted: active = hit-call score of the fitted dose curve at least 0.9, where 1 is the maximum; inactive = score below 0.9.

Legend:
[1] = ACEA_ER_80hr: ACEA Biosciences xCELLigence Real-Time Cell Analysis on Estrogen Receptor Agonism for Proliferation (AID 2282667; active = hit-call score of the fitted dose curve at least 0.9, where 1 is the maximum); conditions: T47D proliferation, impedance (xCELLigence), 80 h
Procedure, shortened: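 T47D human breast cells were seeded on electrode plates, monitored overnight, then exposed continuously to compounds in eight-point 1:4 dilutions from 100 uM (max 0.5% DMSO). Impedance-based growth was read at 80 h, fitted upward relative to DMSO.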

[2] = ATG_CRE_CIS: Attagene CIS-FACTORIAL HepG2 Assay for human cAMP Responsive Element (CRE) binding protein 3 (AID 2282926); conditions: HepG2 CRE cis-reporter, Attagene multiplexed mRNA; actives raise or lower the signal
Procedure, shortened: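 Capillary electrophoresis of 6-FAM-labelled, HpaI-digested PCR products quantified reporter transcripts. These came from HepG2 transiently transfected with cis-element reporters and exposed to test chemicals for 24 hours, with DMSO defining baseline activity.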

[3] = molecular target: CCAAT/enhancer-binding protein beta (Homo sapiens) (UniProt P17676); assay: ATG_C_EBP_CIS: Attagene CIS-FACTORIAL HepG2 Assay for human CCAAT/Enhancer Binding Protein (C/EBP) beta (AID 2282927); conditions: HepG2 Attagene cis-factorial transcription factor reporter; actives raise or lower the signal
Procedure, shortened: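 RT-PCR/capillary electrophoresis fluorescence of reporter mRNA, 24 h post-dose, in HepG2 cells carrying transfected cis-promoter reporter units. Bidirectional curve fitting against DMSO baseline captures gain or loss of signal.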

[4] = ATG_CMV_CIS: Attagene CIS-FACTORIAL HepG2 Assay for human CMV (Internal Marker) (AID 2282928); conditions: HepG2 CMV promoter reporter, transcription factor profiling; actives raise or lower the signal;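 note: endpoint acts as a background internal control marker rather than a target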
Procedure, shortened: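 24 h chemical treatment, HepG2 with transient multi-reporter transfection; RNA → oligo(dT) RT → PCR → 6-FAM extension → HpaI digest → CE fluorescence. Bidirectional fit, DMSO negative control.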

[5] = ATG_DR4_LXR_CIS: Attagene CIS-FACTORIAL HepG2 Assay for human Liver X Receptor (LXR), DR4 submotif (AID 2282929); conditions: HepG2 Attagene DR4 cis-reporter, mRNA transcription; actives raise or lower the signal
Procedure, shortened: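 Total RNA from 24 h-treated, MRTU-transfected HepG2 cells underwent reverse transcription, PCR, fluorescent primer extension and restriction digestion before capillary electrophoresis. Both increases and decreases in reporter signal were fitted against DMSO.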

[6] = ATG_AP_1_CIS: Attagene CIS-FACTORIAL HepG2 Assay for human Activator Protein 1 (AP-1) (AID 2282931); conditions: HepG2 Attagene cis-factorial AP-1 reporter mRNA; actives raise or lower the signal
Procedure, shortened: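 HepG2, transient cis-reporter transfection; 24 h; readout RT-PCR/CE fluorescence; DMSO baseline, gain and loss fitted.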

[7] = ATG_AP_2_CIS: Attagene CIS-FACTORIAL HepG2 Assay for human Activator Protein 2 (AP-2) (AID 2282932); conditions: HepG2 AP-2 cis-reporter, Attagene transcription factor profiling; actives raise or lower the signal
Procedure, shortened: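 Assay in transfected HepG2 with promoter-regulated reporters, 24 h incubation after dosing. Signal is reporter mRNA fluorescence (RT-PCR, capillary electrophoresis), analysed for both increases and decreases relative to DMSO controls.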

[8] = ATG_BRE_CIS: Attagene CIS-FACTORIAL HepG2 Assay for human Bone Morphogenetic Protein (BMP) Response Element (BRE) (AID 2282933); conditions: HepG2 BMP response element reporter, Attagene transcription factor profiling; actives raise or lower the signal
Procedure, shortened: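 Endogenous transcription factor activity at a BMP response element was monitored in transfected HepG2 cells 24 h after dosing. Fluorescent RT-PCR products were resolved by capillary electrophoresis, and activity was fitted in both directions versus DMSO.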

[9] = molecular target: Retinoic acid receptor alpha (Homo sapiens) (UniProt P10276); assay: ATG_DR5_RAR_CIS: Attagene CIS-FACTORIAL HepG2 Assay for human Retinoic Acid Receptor Alpha (RARE), DR5 submotif (AID 2282934); conditions: HepG2 Attagene cis-factorial RARE DR5 reporter, mRNA; actives raise or lower the signal;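 for AC50: reporter responds to endogenous RAR alpha beta and gamma in HepG2 not RARA alone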
Procedure, shortened: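 HepG2 cells transiently transfected with multiplexed reporter units under cis (DR5 RARE) promoters, so endogenous transcription factor activity is measured. After 24 h compound exposure, reporter mRNA is quantified by RT-PCR with fluorescent labelling and capillary electrophoresis; bidirectional fitting versus DMSO.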

[10] = molecular target: Transcription factor E2F1 (Homo sapiens) (UniProt Q01094); assay: ATG_E2F_CIS: Attagene CIS-FACTORIAL HepG2 Assay for human E2F Transcription Factor 1 (AID 2282935); conditions: HepG2 Attagene cis-reporter, E2F reporter RNA transcripts; actives raise or lower the signal
Procedure, shortened: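 In this cis-factorial format, endogenous factor activity drives transfected reporters in HepG2; transcripts collected at 24 h are quantified by fluorescence after RT-PCR and capillary separation.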

[11] = ATG_M_61_CIS: Attagene CIS-FACTORIAL HepG2 Assay for M61 Transcription Factor (Internal Marker) (AID 2282937); conditions: HepG2 Attagene CIS-FACTORIAL M61 internal marker reporter; actives raise or lower the signal
Procedure, shortened: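 Transfect HepG2 with MRTUs; dose 24 h; isolate RNA; reverse-transcribe with DNase I treatment; PCR-amplify, FAM-label and cut with HpaI for 2 h at 37 C; resolve by CE. Bidirectional fitting against DMSO.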

[12] = ATG_EGR_CIS: Attagene CIS-FACTORIAL HepG2 Assay for human Early Growth Response 1 (EGR1) (AID 2282938); conditions: HepG2 Attagene CIS-FACTORIAL EGR reporter mRNA; actives raise or lower the signal
Procedure, shortened: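 After a 24 h treatment of transiently transfected HepG2 cells, total RNA was reverse-transcribed and reporter sequences PCR-amplified, labelled and run on capillary electrophoresis. Reporters sit under cis-regulatory promoters sensing endogenous factors.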

[13] = ATG_M_19_CIS: Attagene CIS-FACTORIAL HepG2 Assay for M19 Transcription Factor (Internal Marker) (AID 2282939); conditions: HepG2 Attagene CIS-FACTORIAL M19 internal marker reporter; actives raise or lower the signal
Procedure, shortened: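 Background-control endpoint from a multiplexed HepG2 reporter panel. Cells carrying cis-regulated reporter constructs are treated 24 h, then reporter transcripts are amplified, fluorescently labelled and sized by capillary electrophoresis. DMSO defines baseline.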

[14] = ATG_ERE_CIS: Attagene CIS-FACTORIAL HepG2 Assay for Estrogen Response Element (ERE) (AID 2282940); conditions: HepG2 ERE cis-reporter, Attagene RNA transcript; actives raise or lower the signal
Procedure, shortened: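 Cells used were human hepatoma HepG2, transfected with multiple reporter transcription units under cis-regulatory promoters. Reporter mRNA, read 24 h post-dosing via fluorescent RT-PCR products on capillary electrophoresis, was fitted bidirectionally relative to DMSO.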

[15] = ATG_Ets_CIS: Attagene CIS-FACTORIAL HepG2 Assay for human Erythroblast Transformation Specific (ETS) (AID 2282941); conditions: HepG2 ETS cis-reporter transcription, actives raise or lower the signal
Procedure, shortened: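 Cis-regulated reporter mRNA induction in HepG2 (transient transfection), 24 h exposure, RT-PCR plus capillary electrophoresis detection; DMSO serves as negative control and baseline.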

[16] = molecular target: Hepatocyte nuclear factor 3-beta (Homo sapiens) (UniProt Q9Y261); assay: ATG_FoxA2_CIS: Attagene CIS-FACTORIAL HepG2 Assay for human Forkhead box A2 (FOXA2) (AID 2282942); conditions: HepG2 cis-reporter transcription factor activity, 24 h; actives raise or lower the signal
Procedure, shortened: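 24 h dosing of HepG2 bearing cis-reporter constructs; mRNA readout by RT-PCR/CE fluorescence; bidirectional fit, DMSO baseline.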

[17] = ATG_FoxO_CIS: Attagene CIS-FACTORIAL HepG2 Assay for human Forkhead box O (FoxO) (AID 2282943); conditions: HepG2 Attagene cis-reporter, FoxO element, mRNA; actives raise or lower the signal
Procedure, shortened: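 HepG2 cells transiently transfected with cis-promoter-driven multiple reporter transcription units; 24 h after chemical dosing, reporter mRNA quantified by RT-PCR, fluorescent primer extension, HpaI digestion and capillary electrophoresis. Bidirectional fitting versus DMSO baseline.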

[18] = ATG_GATA_CIS: Attagene CIS-FACTORIAL HepG2 Assay for human GATA Binding Protein (AID 2282944); conditions: HepG2 GATA cis-element reporter, Attagene multiplex mRNA; actives raise or lower the signal
Procedure, shortened: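 Endogenous transcription factor activity was captured through cis-promoter-driven reporters in transfected HepG2 cells. After 24 h exposure, reporter transcripts were quantified by RT-PCR with fluorescent capillary electrophoresis, and responses fitted both directions against DMSO.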

[19] = ATG_E_Box_CIS: Attagene CIS-FACTORIAL HepG2 Assay for human Enhancer Box (E-box) (AID 2282936); conditions: HepG2 E-box cis-reporter transcription, actives raise or lower the signal
Procedure, shortened: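 Measured 24 h post-dosing in HepG2 cells transfected with multiple cis-regulated reporter units, signal being reporter mRNA induction detected by fluorescent RT-PCR with capillary electrophoresis; gain or loss fitted against DMSO.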

Measured: AC50

Transcription factor E2F1 (Homo sapiens), sequence (Q01094 whole entry, looked up): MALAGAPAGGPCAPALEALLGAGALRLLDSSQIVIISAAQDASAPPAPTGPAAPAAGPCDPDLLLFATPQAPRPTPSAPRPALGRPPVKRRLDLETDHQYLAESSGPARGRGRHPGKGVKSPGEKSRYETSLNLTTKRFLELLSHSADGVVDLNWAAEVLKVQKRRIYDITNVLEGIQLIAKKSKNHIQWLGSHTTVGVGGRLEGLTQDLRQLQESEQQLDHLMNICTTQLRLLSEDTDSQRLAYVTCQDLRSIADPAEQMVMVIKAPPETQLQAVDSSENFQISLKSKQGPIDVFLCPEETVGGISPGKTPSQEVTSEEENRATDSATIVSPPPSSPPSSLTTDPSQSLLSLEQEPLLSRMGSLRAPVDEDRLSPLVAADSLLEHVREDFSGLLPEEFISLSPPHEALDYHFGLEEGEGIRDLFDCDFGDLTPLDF
Hepatocyte nuclear factor 3-beta (Homo sapiens), sequence (Q9Y261 whole entry, looked up): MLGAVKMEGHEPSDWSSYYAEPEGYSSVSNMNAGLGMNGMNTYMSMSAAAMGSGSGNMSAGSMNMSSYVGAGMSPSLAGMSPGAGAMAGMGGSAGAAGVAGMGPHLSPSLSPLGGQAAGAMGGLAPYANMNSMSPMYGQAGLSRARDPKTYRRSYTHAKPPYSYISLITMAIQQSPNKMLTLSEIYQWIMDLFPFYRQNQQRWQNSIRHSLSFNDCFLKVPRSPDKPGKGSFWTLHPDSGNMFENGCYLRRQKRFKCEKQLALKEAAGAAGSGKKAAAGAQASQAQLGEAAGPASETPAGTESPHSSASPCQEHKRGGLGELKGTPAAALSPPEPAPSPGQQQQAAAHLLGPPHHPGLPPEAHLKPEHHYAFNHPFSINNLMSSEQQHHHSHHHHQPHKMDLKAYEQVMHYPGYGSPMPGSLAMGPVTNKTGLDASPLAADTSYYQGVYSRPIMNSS
CCAAT/enhancer-binding protein beta (Homo sapiens), sequence (P17676 whole entry, looked up): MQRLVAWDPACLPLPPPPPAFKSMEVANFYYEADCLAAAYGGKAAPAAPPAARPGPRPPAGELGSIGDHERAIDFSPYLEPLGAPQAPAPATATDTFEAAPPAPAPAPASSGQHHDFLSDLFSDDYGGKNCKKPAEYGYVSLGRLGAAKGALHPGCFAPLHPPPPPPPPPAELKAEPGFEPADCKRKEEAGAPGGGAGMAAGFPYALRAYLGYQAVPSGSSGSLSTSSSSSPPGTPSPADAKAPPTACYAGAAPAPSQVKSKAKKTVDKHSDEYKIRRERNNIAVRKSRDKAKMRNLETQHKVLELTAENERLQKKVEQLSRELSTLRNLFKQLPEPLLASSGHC
Retinoic acid receptor alpha (Homo sapiens), sequence (P10276 whole entry, looked up): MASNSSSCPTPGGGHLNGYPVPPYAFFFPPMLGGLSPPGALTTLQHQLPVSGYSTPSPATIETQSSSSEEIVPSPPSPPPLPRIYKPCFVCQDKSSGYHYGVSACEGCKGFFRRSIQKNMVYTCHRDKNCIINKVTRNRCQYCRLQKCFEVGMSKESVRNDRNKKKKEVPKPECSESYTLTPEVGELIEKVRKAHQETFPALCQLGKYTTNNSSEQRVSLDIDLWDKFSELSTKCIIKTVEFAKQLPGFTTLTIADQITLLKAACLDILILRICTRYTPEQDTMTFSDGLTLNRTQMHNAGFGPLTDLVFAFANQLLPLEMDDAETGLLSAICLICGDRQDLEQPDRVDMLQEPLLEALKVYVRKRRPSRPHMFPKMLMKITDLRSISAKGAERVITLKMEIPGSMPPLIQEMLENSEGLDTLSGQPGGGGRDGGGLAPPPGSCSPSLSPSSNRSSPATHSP

CCCCCCCCCc1ccc(OCCO)cc1
active: [1] 0.278 µM | [2] 22.8 µM | [3] 4.25 µM | [4] 13.3 µM | [5] 19.3 µM | [6] 2.26 µM | [7] 23.2 µM | [8] 7.68 µM | [13] 25.2 µM | [15] 22.9 µM | [16] 21.9 µM | [17] 13.3 µM
inactive: [9] | [10] | [11] | [12] | [14] | [18]

CCc1cc(Cc2cc(CC)c(N)c(CC)c2)cc(CC)c1N
active: [2] 33.4 µM | [4] 6.64 µM | [5] 24.2 µM | [6] 23.6 µM | [9] 2.96 µM | [10] 54.4 µM | [16] 33.4 µM | [17] 58.8 µM
not listed: [19]
inactive: all other assays above

OCCC(O)CO (configuration not stated)
inactive: all assays above

NC(O)(C(F)(F)F)C(F)(F)F
inactive: all assays above

C=C(C)CCCC
not listed: [13] | [14] | [19]
inactive: all other assays above

OCC(O)CC(F)(F)C(F)(F)C(F)(F)C(F)(F)C(F)(F)C(F)(F)C(F)(F)C(F)(F)F (configuration not stated)
active: [15] 9.97 µM
not listed: [7] | [13]
inactive: all other assays above

CC(O)C#CC(C)O (configuration not stated)
active: [3] 179 µM | [4] 176 µM | [5] 64.9 µM | [6] 24.7 µM | [8] 182 µM | [19] 185 µM | [12] 82.9 µM | [16] 131 µM | [17] 63 µM | [18] 69.2 µM
inactive: [1] | [2] | [9] | [10] | [11] | [13] | [14] | [15]

CC(C)OC(=O)COc1ccc(Cl)cc1Cl
not listed: [19]
inactive: all other assays above

c1ccc(C[P+](c2ccccc2)(c2ccccc2)c2ccccc2)cc1
active: [1] 0.132 µM | [5] 100 µM | [8] 10.7 µM
not listed: [7]
inactive: all other assays above

OCCCCl
not listed: [14]
inactive: all other assays above

NCC(F)(F)C(F)(F)C(F)(F)C(F)(F)C(F)(F)C(F)(F)F
not listed: [7] | [13] | [14]
inactive: all other assays above

CCCCCCCC/C=C\CCCCCCCC(=O)N(C)CC(=O)O
inactive: all assays above

CC(=O)C=O
not listed: [13]
inactive: all other assays above

C=C(C)C(=O)OCC(F)(F)C(F)(F)C(F)(F)C(F)F
not listed: [7] | [10] | [14] | [19]
inactive: all other assays above
